# Data as given in PubChem BioAssay AID1159580 (chemical genetic matrix, 2015).
# The whole screen tested about 5,500 compounds, of which about 2,000 (36%) were called active. Not shown: some 18% with an inconclusive outcome. This is one part of the list. Unmarked numbers belong to inactive results. Cut-off read from the data, not from the text of the source: active = normalized growth mostly below about 0.91 (no sharp cut-off); inconclusive = no clear call, values can overlap the other calls; inactive = mostly above about 0.92.
# Test: chemical genetic growth profiling, strain panel (AID 1159580);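 note: tested at 20 µM; growth read once vehicle control cultures reached saturation at 30 °C; 1 = growth at the plate median or of vehicle wells; lower values mean less growth of the strain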
# Settings: growth OD
# [1] = S. cerevisiae deletion strains, locus YBR229C, strain ROT2, active compounds read low
# [2] = S. cerevisiae deletion strains, locus YDL101C, strain DUN1, active compounds read low
# [3] = S. cerevisiae deletion strains, locus YDR150W, strain NUM1, active compounds read low
# [4] = S. cerevisiae deletion strains, locus YEL061C, strain CIN8, active compounds read low
# [5] = S. cerevisiae deletion strains, locus YGR078C, strain PAC10, active compounds read low
# [6] = S. cerevisiae deletion strains, locus YHR030C, strain SLT2, active compounds read low
# [7] = S. cerevisiae deletion strains, locus YJR043C, strain POL32, active compounds read low
# [8] = S. cerevisiae deletion strains, locus YJR075W, strain HOC1, active compounds read low
# [9] = S. cerevisiae deletion strains, locus YKL190W, strain CNB1, active compounds read low
# [10] = S. cerevisiae deletion strains, locus YLR039C, strain RIC1, active compounds read low
# [11] = S. cerevisiae deletion strains, locus YLR262C, strain YPT6, active compounds read low
# [12] = S. cerevisiae deletion strains, locus YNL153C, strain GIM3, active compounds read low
# [13] = S. cerevisiae deletion strains, locus YPL241C, strain CIN2, active compounds read low
smiles,measurement,setting,value
O=C1C(c2ccc(Br)cc2)=C(O)c2ccccc21,normalized growth,"S. cerevisiae deletion strains, locus YAL013W, strain DEP1, active compounds read low",0.981
same,normalized growth,[1],0.912 (active)
same,normalized growth,[2],0.953
same,normalized growth,[3],0.958
same,normalized growth,[4],0.99
same,normalized growth,[5],0.915 (active)
same,normalized growth,"S. cerevisiae deletion strains, locus YGR229C, strain SMI1, active compounds read low",0.952
same,normalized growth,[6],0.849
same,normalized growth,"S. cerevisiae deletion strains, locus YHR087W, strain rtc3, active compounds read low",0.868 (active)
same,normalized growth,"S. cerevisiae deletion strains, locus YJL187C, strain SWE1, active compounds read low",0.913 (active)
same,normalized growth,[7],0.978
same,normalized growth,[8],0.851 (active)
same,normalized growth,[9],0.983
same,normalized growth,[10],0.974
same,normalized growth,"S. cerevisiae deletion strains, locus YLR058C, strain SHM2 (second series), active compounds read low",0.893 (active)
same,normalized growth,"S. cerevisiae deletion strains, locus YLR085C, strain ARP6, active compounds read low",0.982
same,normalized growth,[11],0.957
same,normalized growth,"S. cerevisiae deletion strains, locus YML094W, strain GIM5, active compounds read low",0.983
same,normalized growth,"S. cerevisiae deletion strains, locus YMR219W, strain ESC1, active compounds read low",0.896 (active)
same,normalized growth,"S. cerevisiae deletion strains, locus YMR263W, strain SAP30, active compounds read low",1.02
same,normalized growth,[12],0.966
same,normalized growth,"S. cerevisiae deletion strains, locus YNL298W, strain CLA4 (second series), active compounds read low",0.994
same,normalized growth,"S. cerevisiae deletion strains, locus YNL322C, strain KRE1, active compounds read low",0.938 (active)
same,normalized growth,"S. cerevisiae deletion strains, locus YNR030W, strain Alg12, active compounds read low",0.989
same,normalized growth,"S. cerevisiae deletion strains, locus YOL006C, strain TOP1, active compounds read low",1.01
same,normalized growth,"S. cerevisiae deletion strains, locus YPL055C, strain LGE1, active compounds read low",0.928
same,normalized growth,[13],1.03
same,normalized growth,"S. cerevisiae deletion strains, locus YPR135W, strain CTF4, active compounds read low",0.942
same,normalized growth,"S. cerevisiae strains, strain wild type, active compounds read low",0.979
C/C=C(/C)C(=O)O[C@@H]1Cc2c(ccc3ccc(=O)oc23)OC1(C)C,normalized growth,"S. cerevisiae deletion strains, locus YBR021W, strain FUR4, active compounds read low",1.08
same,normalized growth,[1],0.984
same,normalized growth,"S. cerevisiae deletion strains, locus YCL029C, strain bik1, active compounds read low",1.01
same,normalized growth,"S. cerevisiae deletion strains, locus YDL035C, strain GPR1, active compounds read low",0.974
same,normalized growth,"S. cerevisiae deletion strains, locus YDL074C, strain BRE1, active compounds read low",0.976
same,normalized growth,[2],1.01
same,normalized growth,"S. cerevisiae deletion strains, locus YDL134C, strain PPH21, active compounds read low",0.947
same,normalized growth,"S. cerevisiae deletion strains, locus YDL185W, strain tfp1, active compounds read low",1.01
same,normalized growth,"S. cerevisiae deletion strains, locus YDL192W, strain arf1, active compounds read low",0.977
same,normalized growth,"S. cerevisiae deletion strains, locus YDR101C, strain arx1, active compounds read low",1.03
same,normalized growth,[3],0.934
same,normalized growth,"S. cerevisiae deletion strains, locus YDR162C, strain NBP2, active compounds read low",0.927
same,normalized growth,"S. cerevisiae deletion strains, locus YDR318W, strain mcm21, active compounds read low",0.962
same,normalized growth,"S. cerevisiae deletion strains, locus YDR388W, active compounds read low",0.996
same,normalized growth,"S. cerevisiae deletion strains, locus YDR502C, strain sam2, active compounds read low",1.03
same,normalized growth,[4],0.95
same,normalized growth,"S. cerevisiae deletion strains, locus YER110C, active compounds read low",1
same,normalized growth,"S. cerevisiae deletion strains, locus YER155C, strain BEM2, active compounds read low",1
same,normalized growth,"S. cerevisiae deletion strains, locus YER167W, strain BCK2, active compounds read low",0.978
same,normalized growth,"S. cerevisiae deletion strains, locus YGL078C, strain dbp3, active compounds read low",0.991
same,normalized growth,"S. cerevisiae deletion strains, locus YGL086W, strain mad1, active compounds read low",1.02
same,normalized growth,"S. cerevisiae deletion strains, locus YGL248W, strain PDE1, active compounds read low",0.966
same,normalized growth,[5],0.987
same,normalized growth,"S. cerevisiae deletion strains, locus YGR135W, strain pre9, active compounds read low",0.97
same,normalized growth,"S. cerevisiae deletion strains, locus YGR252W, strain gcn5, active compounds read low",1.05
same,normalized growth,[6],0.992
same,normalized growth,"S. cerevisiae deletion strains, locus YHR079C, strain IRE1 (second series), active compounds read low",0.987
same,normalized growth,"S. cerevisiae deletion strains, locus YHR094C, strain hxt1, active compounds read low",0.989
same,normalized growth,"S. cerevisiae deletion strains, locus YHR129C, strain ARP1, active compounds read low",0.973
same,normalized growth,"S. cerevisiae deletion strains, locus YHR200W, strain rpn10, active compounds read low",1.01
same,normalized growth,"S. cerevisiae deletion strains, locus YIL066C, strain RNR3, active compounds read low",0.979
same,normalized growth,"S. cerevisiae deletion strains, locus YIL073C, strain SPO22, active compounds read low",0.96
same,normalized growth,"S. cerevisiae deletion strains, locus YIL125W, strain kgd1, active compounds read low",1
same,normalized growth,"S. cerevisiae deletion strains, locus YIR030C, strain dcg1, active compounds read low",0.989
same,normalized growth,"S. cerevisiae deletion strains, locus YJL095W, strain BCK1, active compounds read low",0.937
same,normalized growth,"S. cerevisiae deletion strains, locus YJL134W, strain LCB3, active compounds read low",0.985
same,normalized growth,"S. cerevisiae deletion strains, locus YJL168C, strain set2, active compounds read low",1
same,normalized growth,"S. cerevisiae deletion strains, locus YJL187C, strain SWE1 (second series), active compounds read low",0.984
same,normalized growth,[7],1.01
same,normalized growth,[8],0.99
same,normalized growth,"S. cerevisiae deletion strains, locus YKL009W, strain mrt4, active compounds read low",0.987
same,normalized growth,"S. cerevisiae deletion strains, locus YKL068W, active compounds read low",0.983
same,normalized growth,"S. cerevisiae deletion strains, locus YKL085W, strain MDH1 (second series), active compounds read low",0.978
same,normalized growth,"S. cerevisiae deletion strains, locus YKL085W, strain MDH1, active compounds read low",0.978
same,normalized growth,[9],0.935
same,normalized growth,"S. cerevisiae deletion strains, locus YKR001C, strain vps1, active compounds read low",0.998
same,normalized growth,[10],0.792
same,normalized growth,"S. cerevisiae deletion strains, locus YLR058C, strain SHM2, active compounds read low",0.97
same,normalized growth,"S. cerevisiae deletion strains, locus YLR102C, strain apc9, active compounds read low",0.99
same,normalized growth,[11],0.761
same,normalized growth,"S. cerevisiae deletion strains, locus YLR268W, strain sec22, active compounds read low",1
same,normalized growth,"S. cerevisiae deletion strains, locus YLR330W, strain CHS5, active compounds read low",0.989
same,normalized growth,"S. cerevisiae deletion strains, locus YLR342W, strain FKS1 (second series), active compounds read low",0.987
same,normalized growth,"S. cerevisiae deletion strains, locus YLR371W, strain rom2, active compounds read low",1
same,normalized growth,"S. cerevisiae deletion strains, locus YLR418C, strain cdc73, active compounds read low",1.06
same,normalized growth,"S. cerevisiae deletion strains, locus YML016C, strain PPZ1, active compounds read low",0.987
same,normalized growth,"S. cerevisiae deletion strains, locus YML032C, strain rad52, active compounds read low",0.969
same,normalized growth,"S. cerevisiae deletion strains, locus YML124C, strain tub3, active compounds read low",0.982
same,normalized growth,"S. cerevisiae deletion strains, locus YMR078C, strain ctf18, active compounds read low",0.985
same,normalized growth,"S. cerevisiae deletion strains, locus YMR223W, strain ubp8, active compounds read low",0.974
same,normalized growth,"S. cerevisiae deletion strains, locus YMR307W, strain GAS1, active compounds read low",0.716
same,normalized growth,"S. cerevisiae deletion strains, locus YNL067W, strain RPL9B, active compounds read low",0.951
same,normalized growth,[12],0.996
same,normalized growth,"S. cerevisiae deletion strains, locus YNL233W, strain BNI4, active compounds read low",1
same,normalized growth,"S. cerevisiae deletion strains, locus YNL250W, strain rad50, active compounds read low",0.981
same,normalized growth,"S. cerevisiae deletion strains, locus YNL271C, strain bni1, active compounds read low",0.989
same,normalized growth,"S. cerevisiae deletion strains, locus YNL298W, strain CLA4, active compounds read low",0.984
same,normalized growth,"S. cerevisiae deletion strains, locus YNL307C, strain MCK1, active compounds read low",1
same,normalized growth,"S. cerevisiae deletion strains, locus YNR052C, strain pop2, active compounds read low",0.915
same,normalized growth,"S. cerevisiae deletion strains, locus YOL012C, strain htz1",0.999
same,normalized growth,"S. cerevisiae deletion strains, locus YOL147C, strain pex11, active compounds read low",0.99
same,normalized growth,"S. cerevisiae deletion strains, locus YOR061W, strain CKA2, active compounds read low",0.974
same,normalized growth,"S. cerevisiae deletion strains, locus YOR069W, strain VPS5, active compounds read low",0.975
same,normalized growth,"S. cerevisiae deletion strains, locus YOR136W, strain idh2, active compounds read low",1.03
same,normalized growth,"S. cerevisiae deletion strains, locus YOR144C, strain elg1, active compounds read low",0.992
same,normalized growth,"S. cerevisiae deletion strains, locus YOR184W, strain ser1, active compounds read low",0.932
same,normalized growth,"S. cerevisiae deletion strains, locus YOR316C, strain cot1, active compounds read low",0.987
same,normalized growth,[13],0.953
same,normalized growth,"S. cerevisiae deletion strains, locus YPR119W, strain clb2, active compounds read low",0.976
same,normalized growth,"S. cerevisiae deletion strains, locus YPR141C, strain kar3, active compounds read low",0.981
same,normalized growth,"S. cerevisiae deletion strains, locus YPR163C, strain tif3, active compounds read low",0.987
same,normalized growth,"S. cerevisiae deletion strains, locus YPR167C, strain met16, active compounds read low",0.98
same,normalized growth,"S. cerevisiae deletion strains, strain wtn01, active compounds read low",1.04
